Source: PubChem BioAssay (NCI)
Several values for one entry are separate records, joined by “and”; a condition that tells them apart may be missing. Equal entries are not always repeated. About 83,000 compounds went through this panel and 20% of them were active in at least one assay; those are over-represented in the sample as a whole.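 Step 1: grow cells in 96-well plates. Step 2: add test compound at a single concentration. Step 3: incubate 48 h. Step 4: record percent growth.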 Activity calls are given as the source filed them. Rule for the calls: active = growth percent below 10; inactive = the rest.

Assays:
Assay in all cases: NCI-60 one-dose screen, 48 h (100 = growth as untreated, 0 = no growth, -100 = all killed)
Settings in all cases: 10 µM unless noted
NCI-H23 lung = system: NCI-H23 lung
NCI-H226 lung = system: NCI-H226 lung
NCI-H322M lung = system: NCI-H322M lung
HOP-62 NSCLC = system: HOP-62 NSCLC
NCI-H460 lung = system: NCI-H460 lung
HOP-92 NSCLC = system: HOP-92 NSCLC
NCI-H522 lung = system: NCI-H522 lung
A549/ATCC NSCLC = system: A549/ATCC NSCLC
786-0 renal = system: 786-0 renal
COLO 205 colon = system: COLO 205 colon

Measured: growth

Cc1cccc(N2CCN(C3=C(Cl)C(=O)c4ncccc4C3=O)CC2)c1
inactive: NCI-H23 lung 55.3% | NCI-H226 lung 90.3% | NCI-H322M lung 93.8% | HOP-62 NSCLC 83.3% | NCI-H460 lung 58.4% | HOP-92 NSCLC 144% | NCI-H522 lung 26.7% | A549/ATCC NSCLC 93.8% | 786-0 renal 104% | COLO 205 colon 90.4%

C#C[C@]1(O)CC[C@H]2[C@@H]3CC=C4c5sc(Nc6cc(C)cc(C)c6)nc5CC[C@]4(C)[C@H]3CC[C@@]21C
active: 786-0 renal -31.2% | COLO 205 colon -13.3%
inactive: NCI-H23 lung 14.8% | NCI-H226 lung 38.6% | NCI-H322M lung 40.9% | HOP-62 NSCLC 20.5% | NCI-H460 lung 12.2% | HOP-92 NSCLC 31.4% | NCI-H522 lung 42.7% | A549/ATCC NSCLC 21.1%

COc1cc2oc(-c3cccc(NC(=O)[C@@H](N)C(C)C)c3)cc(=O)c2c(OC)c1OC
inactive: NCI-H23 lung 103% | NCI-H226 lung 107% | NCI-H322M lung 102% | HOP-62 NSCLC 103% | NCI-H460 lung 103% | HOP-92 NSCLC 91.9% | NCI-H522 lung 92.7% | A549/ATCC NSCLC 94.6% | 786-0 renal 87.1% | COLO 205 colon 111%

COC(=O)CNC(=O)c1cccc(-c2cc(=O)c3c(OC)c(OC)c(OC)cc3o2)c1
inactive: NCI-H23 lung 98.1% | NCI-H226 lung 95.8% | NCI-H322M lung 85.4% | HOP-62 NSCLC 119% | NCI-H460 lung 98.7% | HOP-92 NSCLC 67.6% | NCI-H522 lung 99.6% | A549/ATCC NSCLC 101% | 786-0 renal 104% | COLO 205 colon 114%

C#Cc1nc(/C=C/C(=O)NO)cs1
inactive: NCI-H226 lung 75.8% | NCI-H322M lung 82.5% | HOP-62 NSCLC 48.5% | NCI-H460 lung 63.4% | A549/ATCC NSCLC 69.6% | COLO 205 colon 79.8%
active: NCI-H23 lung -86.7% | HOP-92 NSCLC -79.5% | NCI-H522 lung -60% | 786-0 renal -76.5%

O=c1nc(Nc2ccc([N+](=O)[O-])cc2O)sc2ccccc12
inactive: NCI-H23 lung 40.4% | NCI-H226 lung 57.2% | NCI-H322M lung 51.4% | HOP-62 NSCLC 47% | NCI-H460 lung 22.1% | NCI-H522 lung 14.2% | A549/ATCC NSCLC 41.7% | 786-0 renal 37.7% | COLO 205 colon 96.5%
active: HOP-92 NSCLC -0.0775%

Cc1ccc2c(n1)C(=O)C(Cl)=C(Nc1ccc(C(=O)OC(C)(C)C)cc1)C2=O
inactive: NCI-H23 lung 75.2% [9.25 µM] | NCI-H226 lung 85.8% [9.25 µM] | NCI-H322M lung 101% [9.25 µM] | HOP-62 NSCLC 106% [9.25 µM] | NCI-H460 lung 102% [9.25 µM] | A549/ATCC NSCLC 99.9% [9.25 µM]
active: HOP-92 NSCLC -54.9% [9.25 µM] | NCI-H522 lung -14.1% [9.25 µM] | 786-0 renal -56.4% [9.25 µM] | COLO 205 colon -46.1% [9.25 µM]

COc1cc(-c2nc(-c3ccccc3)[nH]c2-c2ccnc(NCCCNS(=O)(=O)c3cccc(F)c3)n2)ccc1F
inactive: NCI-H23 lung 101% | NCI-H226 lung 83.9% | NCI-H322M lung 102% | HOP-62 NSCLC 130% | NCI-H460 lung 94.2% | HOP-92 NSCLC 134% | NCI-H522 lung 85.4% | A549/ATCC NSCLC 87.1% | 786-0 renal 98.4% | COLO 205 colon 93%

c1ccc(-c2cn3c(-c4c[nH]c5ccccc45)csc3n2)cc1
active: HOP-92 NSCLC -1.71%
inactive: NCI-H23 lung 57.8% | NCI-H226 lung 80.4% | NCI-H322M lung 85.4% | HOP-62 NSCLC 91.3% | NCI-H460 lung 60.8% | NCI-H522 lung 51% | A549/ATCC NSCLC 92% | 786-0 renal 99.5% | COLO 205 colon 83.5%

Cn1cc(-c2nn3cc(-c4ccncc4)nc3s2)c2cc(F)ccc21
inactive: NCI-H23 lung 82% | NCI-H226 lung 83.5% | NCI-H322M lung 87.9% | HOP-62 NSCLC 79.6% | NCI-H460 lung 65.8% | HOP-92 NSCLC 49.2% | NCI-H522 lung 86.9% | A549/ATCC NSCLC 94.9% | 786-0 renal 89.6% | COLO 205 colon 55%

CCOC(=O)C(=O)Nc1ccc2c(ccn2C(=O)c2cccc(F)c2)c1
inactive: NCI-H23 lung 95.8% | NCI-H226 lung 97.2% | NCI-H322M lung 93.8% | HOP-62 NSCLC 95.9% | NCI-H460 lung 100% | HOP-92 NSCLC 78.9% | NCI-H522 lung 96.1% | A549/ATCC NSCLC 102% | 786-0 renal 97.6% | COLO 205 colon 108%

Cc1ccc([C@H]2c3[nH]c4ccccc4c3C[C@H]3C(=O)N(CCCCCCC(=O)NO)CC(=O)N23)s1
inactive: NCI-H23 lung 77.6% | NCI-H226 lung 94% | NCI-H322M lung 67.4% | HOP-62 NSCLC 68% | NCI-H460 lung 57.3% | HOP-92 NSCLC 51.2% | NCI-H522 lung 41.1% | A549/ATCC NSCLC 85.5% | 786-0 renal 89.3% | COLO 205 colon 67.9%

CN1CCN(Cc2ccc(NC(=O)c3cncc(C#Cc4cnc(N)nc4)c3)cc2C(F)(F)F)CC1
active: HOP-92 NSCLC -28.8%
inactive: NCI-H23 lung 26.5% | NCI-H226 lung 12.8% | NCI-H322M lung 34.3% | HOP-62 NSCLC 19.3% | NCI-H460 lung 12.9% | NCI-H522 lung 36.5% | A549/ATCC NSCLC 38% | 786-0 renal 40% | COLO 205 colon 13.2%

COc1cc(-c2nc(-c3ccccc3)[nH]c2-c2ccnc(NCCCNS(=O)(=O)c3ccc(C(F)(F)F)cc3)n2)ccc1Cl
inactive: NCI-H23 lung 30.8% and 57% | NCI-H226 lung 36.2% and 51.7% | NCI-H322M lung 82.2% and 76.4% | HOP-62 NSCLC 88.3% and 55.4% | NCI-H460 lung 14.3% and 26.7% | HOP-92 NSCLC 41.3% and 49.4% | NCI-H522 lung 60.6% and 26.8% | A549/ATCC NSCLC 31% and 29.3% | 786-0 renal 33.3% and 35.6% | COLO 205 colon 48.8% and 11.1%

C/C(=N\NC(N)=S)c1nnn(-c2ccc([N+](=O)[O-])cc2)c1C
inactive: NCI-H23 lung 95.4% | NCI-H226 lung 93.1% | NCI-H322M lung 95.3% | HOP-62 NSCLC 99.4% | NCI-H460 lung 100% | HOP-92 NSCLC 98.7% | A549/ATCC NSCLC 103% | 786-0 renal 103% | COLO 205 colon 103%

Cc1ccc2c(n1)C(=O)C(Cl)=C(Nc1cccc(C(F)(F)F)c1)C2=O
inactive: NCI-H23 lung 52.3% | NCI-H226 lung 73.3% | NCI-H322M lung 108% | HOP-62 NSCLC 141% | NCI-H460 lung 101% | HOP-92 NSCLC 107% | A549/ATCC NSCLC 105% | 786-0 renal 85.8% | COLO 205 colon 106%

C=CCSC1=NC2C(N(CC)C(=O)N2CC)N1/N=C/C=C/c1ccccc1OC (stereo not given)
inactive: NCI-H23 lung 84% | NCI-H226 lung 78.3% | NCI-H322M lung 102% | HOP-62 NSCLC 80.7% | NCI-H460 lung 84.3% | HOP-92 NSCLC 68.4% | A549/ATCC NSCLC 69.8% | 786-0 renal 98.5% | COLO 205 colon 83.1%

C/C(=N\NC(=O)/C=C/CC(=O)O)c1nnn(-c2ccc([N+](=O)[O-])cc2)c1C
inactive: NCI-H23 lung 97.8% | NCI-H226 lung 96.9% | NCI-H322M lung 99.1% | HOP-62 NSCLC 104% | NCI-H460 lung 111% | HOP-92 NSCLC 74.3% | A549/ATCC NSCLC 102% | 786-0 renal 101% | COLO 205 colon 108%

O=C(CSc1nc2ccccc2c(=O)n1-c1ccccc1)Nc1ccc(S(=O)(=O)Nc2nccs2)cc1
inactive: NCI-H23 lung 86.1% | NCI-H226 lung 73.6% | NCI-H322M lung 77% | HOP-62 NSCLC 80.4% | NCI-H460 lung 85.2% | HOP-92 NSCLC 89.4% | A549/ATCC NSCLC 84.4% | 786-0 renal 66.1% | COLO 205 colon 103%

NCCNC(=O)c1cccc(COc2ccccc2NC(=O)c2cc(Br)c(Br)[nH]2)c1
inactive: NCI-H23 lung 84.1% | NCI-H226 lung 95.4% | NCI-H322M lung 99.7% | HOP-62 NSCLC 105% | NCI-H460 lung 99.4% | HOP-92 NSCLC 107% | A549/ATCC NSCLC 96.7% | 786-0 renal 78.9% | COLO 205 colon 110%

COc1ccc(NC(=O)CCCCCCNC(=O)C(O)(O)C(F)(F)F)cc1
inactive: NCI-H23 lung 53.2% | NCI-H226 lung 84.1% | NCI-H322M lung 66.1% | HOP-62 NSCLC 28.3% | NCI-H460 lung 40.2% | HOP-92 NSCLC 28.5% | A549/ATCC NSCLC 46.3% | 786-0 renal 52.9%
active: NCI-H522 lung 0.885% | COLO 205 colon 9.56%

COc1ccc(-c2cc(-c3ccc(N(C)C)cc3)n3c(n2)nc2ccccc23)cc1
active: HOP-92 NSCLC -5.95%
inactive: NCI-H23 lung 68% | NCI-H226 lung 60.8% | NCI-H322M lung 82.2% | HOP-62 NSCLC 77.9% | NCI-H460 lung 53.3% | NCI-H522 lung 17.7% | A549/ATCC NSCLC 38.6% | 786-0 renal 42.8% | COLO 205 colon 59.4%

CC(C)(C)c1cc(NC(=O)Nc2ccc(-c3cn4c5c(sc4n3)CCc3cn(CCCN4CCCCC4)cc3-5)cc2)no1
active: NCI-H23 lung -84.2% | NCI-H322M lung -78.8% | HOP-62 NSCLC -50.3% | NCI-H460 lung -69.1% | NCI-H522 lung -55.3% | A549/ATCC NSCLC -79.6% | 786-0 renal -98.1% | COLO 205 colon 5.79%
inactive: NCI-H226 lung 92.6% | HOP-92 NSCLC 75.4%

COc1ccc(C(C)=C(c2ccc(OCCN(C)C)cc2)c2ccc(OCCN(C)C)cc2)cc1
active: NCI-H23 lung -13.7% | NCI-H226 lung -7.67% | NCI-H322M lung -2.39% | HOP-62 NSCLC -15.8% | NCI-H460 lung -14.8% | HOP-92 NSCLC -43.6% | A549/ATCC NSCLC -3.07% | 786-0 renal -88.5% | COLO 205 colon -73%

CCOC(=O)c1c(NC(=O)c2cccc(C(F)(F)F)c2)sc2c1CCC(=O)C2
inactive: NCI-H23 lung 16% | NCI-H226 lung 71.8% | NCI-H322M lung 95.1% | HOP-62 NSCLC 31.8% | NCI-H460 lung 27.9% | HOP-92 NSCLC 29.9% | A549/ATCC NSCLC 28.9% | 786-0 renal 98.4% | COLO 205 colon 15.8%

N#Cc1cnc2ccc(-c3cnc4n[nH]nc4c3)cc2c1N1CCc2cc(F)c(Cl)cc21
active: HOP-92 NSCLC 4.22%
inactive: NCI-H23 lung 14.4% | NCI-H226 lung 11.7% | NCI-H322M lung 11.1% | HOP-62 NSCLC 11.8% | NCI-H460 lung 17.5% | A549/ATCC NSCLC 11.2% | 786-0 renal 16.7% | COLO 205 colon 37.8%

O=C(O)c1ccc(-n2c(=O)n(-c3cccc(C(F)(F)F)c3)c(=O)c3cc(-c4ccc(F)cc4F)ccc32)cc1
active: NCI-H23 lung -4.43% | NCI-H322M lung 8.23% | HOP-62 NSCLC 6.54% | NCI-H460 lung 5.81% | HOP-92 NSCLC -28.5%
inactive: NCI-H226 lung 10.4% | A549/ATCC NSCLC 10% | 786-0 renal 22.3% | COLO 205 colon 65.1%
